Results from PubChem BioAssay (NCATS).
Inconclusive results are not listed. Activity calls are given as the source filed them. Unless noted, calls follow the shape of the full dose curve.

Tests used:
[1] = biological target: Bile acid receptor (Homo sapiens) (UniProt Q96RI1); test: qHTS assay for small molecule agonists of farnesoid X receptor signaling (AID 588527); conditions: HEK293T FXR-UAS-bla, beta-lactamase ratio, 16 h; activation: stronger effect = higher value;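 also: series mostly up to about 77 µM; 0% = vehicle basal and 100% = reference agonist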
Summary of the method: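 FXR-UAS-bla HEK293T cells (10% dialyzed FBS) preincubated 5-7 h at 37 C, then compounds at up to 92 uM for 16 h at 37 C. CCF4 beta-lactamase read-out after 2 h RT. Normalized to chenodeoxycholic acid (100 uM) and DMSO; Hill fit gave EC50 and efficacy.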

[2] = biological target: Peroxisome proliferator-activated receptor delta (Homo sapiens) (UniProt Q03181); test: qHTS assay for small molecule agonists of peroxisome proliferator-activated receptor delta signaling (AID 588534);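 also: 0% = DMSO basal wells and 100% = positive control agonist at 10 µM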
Summary of the method: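 Fluorescence from CCF4 substrate cleavage by beta-lactamase reporter, read 2 hrs at RT, measured agonist activity. Compounds were tested with 18 hrs exposure at 37 C. Concentration-response data fitted to Hill equation.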

[3] = qHTS assay for small molecule antagonists of peroxisome proliferator-activated receptor delta signaling (AID 588535); conditions: HEK293T PPARd-UAS-bla, beta-lactamase FRET ratio, 18 h; 460 nm channel;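 also: cells co-treated with a PPAR-delta agonist as stimulator during compound exposure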
Summary of the method: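 HEK293T PPAR-delta-UAS-bla cells, 4000/well, 2% charcoal/dextran FBS; 5 h 37 C; cpd titration; 18 h 37 C; CCF4 2 h RT; FI 460/530 nm; Hill fit → IC50, efficacy.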

[4] = biological target: Vitamin D3 receptor (Homo sapiens) (UniProt P11473); test: qHTS assay for small molecule antagonists of vitamin D receptor signaling (AID 588541);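 also: receptor activated by calcitriol during compound treatment; series mostly up to about 77 µM; % is scaled to controls: 0 for no effect and ±100 for the full control effect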
Summary of the method: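 Antagonist-mode beta-lactamase reporter assay: HEK293T VDR-UAS-bla cells were exposed to titrated compound alongside 1-alpha,25-dihydroxyvitamin D3 at 3 nM final for 16 h. Values were normalized to the 50 nM agonist control and DMSO basal, with IC50 and efficacy from Hill equation fits.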

[5] = biological target: Vitamin D3 receptor (Homo sapiens) (UniProt P11473); test: qHTS assay for small molecule agonists of vitamin D receptor signaling (AID 588543);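 also: 0% = DMSO basal and 100% = reference agonist control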
Summary of the method: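 Reporter cells (HEK293T, VDR-UAS-bla) were seeded in medium with 2% charcoal-stripped serum and incubated 5 h, then compounds in concentration series were added for 16 h at 37 °C. Stimulation was scaled between DMSO basal and 50 nM 1α,25-dihydroxyvitamin D3.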

[6] = qHTS assay for small molecule agonists of retinoid X receptor alpha signaling (AID 588544); conditions: HEK293T RXRa-UAS-bla, beta-lactamase reporter, 18 h; 530 nm emission;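 as to activation: 0% = DMSO basal wells and 100% = reference agonist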
[7] = biological target: Retinoic acid receptor RXR-alpha (Homo sapiens) (UniProt P19793); test: as above
[8] = qHTS assay for small molecule antagonists of retinoid X receptor alpha signaling (AID 588546; active = well fitted inhibition curve with a large enough effect in the signal ratio, with a control signal flat, not every such curve was filed as active; the % refers to the signal ratio; also: potency is read from the fitted curve at half-maximal effect); conditions: HEK293T RXRa-UAS-bla, beta-lactamase ratio, antagonist mode; measured here: W530 green channel, cytotoxicity proxy
Summary of the method: (§1)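 Beta-lactamase reporter inhibition, read as CCF4 fluorescence ratio (ex 405, em 460/530 nm) after 2 h at RT. HEK293T UAS-bla cells, 2500/well, were stimulated with 9-cis-RA at 500 or 100 nM final alongside test compound for 18 h at 37 C.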

[9] = biological target: Retinoic acid receptor RXR-alpha (Homo sapiens) (UniProt P19793); test: as above; conditions: HEK293T RXRa-UAS-bla, beta-lactamase ratio, antagonist mode
Summary of the method: as §1

[10] = biological target: Thyroid hormone receptor beta (Homo sapiens) (UniProt P10828); test: qHTS assay for small molecule antagonists of thyroid hormone receptor beta signaling (AID 588547; active = well fitted inhibition curve with a large enough effect in the signal ratio, with a control signal flat, not every such curve was filed as active; the % refers to the signal ratio;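 also: cells stimulated with 0.4 nM T3 agonist during compound exposure; series mostly up to about 77 µM; % is scaled to controls: 0 for no effect and ±100 for the full control effect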); conditions: TR-UAS-bla HEK293, beta-lactamase ratio, antagonist mode, 18 h
Summary of the method: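 Inhibition of T3-driven (0.4nM final) beta-lactamase reporter activity was measured over 0.59 nM to 92 uM compound after 18 h at 37 C. The cells were GripTite HEK293 TR-UAS-bla in charcoal/dextran-stripped serum, with CCF4 ratio read-out and IC50 from Hill fits.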

[11] = qHTS assay for small molecule activators of the p53 signaling pathway (AID 651743; active = well fitted activation curve with a large enough effect in the signal ratio, not every such curve was filed as active; the % refers to the signal ratio; also: series mostly up to about 92 µM; % of control where 0% means no effect); conditions: HCT-116 p53RE-bla, beta-lactamase FRET ratio, 16 h; activation: stronger effect = higher value
Summary of the method: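 Read-out is fluorescence intensity from the LiveBLAzer B/G FRET substrate, added for 2 hours at room temperature after HCT-116 p53RE-bla cells had been incubated with compounds for 16 hours at 37 C.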

[12] = qHTS assay for environmental chemicals that activate the Aryl hydrocarbon Receptor (AhR) signaling pathway (AID 651777; active = well fitted curve in the direction sought with a large enough effect; an effect the other way counts as inactive or inconclusive; also: % of control where 0% means no effect; nearly all actives have a fitted effect of over 15% in size); conditions: 1A2-DRE human hepatoma cells, luciferase, 24 h; activation: stronger effect = higher value
Summary of the method: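 Concentration–response screening used 1,200 1A2-DRE cells per well, 24 hr compound exposure (37 C, 5% CO2), and One-Glo luminescence as the AhR-driven CYP1A2 reporter signal.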

[13] = biological target: Peroxisome proliferator-activated receptor alpha (Homo sapiens) (UniProt Q07869); test: qHTS assay for small molecule agonists of the peroxisome proliferator-activated receptor alpha (PPARalpha) signaling pathway (AID 651778; active = well fitted curve in the direction sought with a large enough effect; an effect the other way counts as inactive or inconclusive; also: % of control where 0% means no effect); conditions: PathHunter PPARalpha complementation, chemiluminescence, 6 h; max response: stronger effect = higher value
Summary of the method: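 Chemiluminescence from complemented enzyme reported PPARalpha activation in cells after 6 hr of compound treatment at 37 C. The detection reagent was incubated for 60 min at room temperature, and compounds were scored as agonists.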

[14] = qHTS assay for small molecule agonists of the antioxidant response element (ARE) signaling pathway measured by Nrf2-dependant transcriptional activity (AID 720636; active = well fitted curve in the direction sought with a large enough effect in the repeat runs; an effect the other way counts as inactive or inconclusive;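 also: HepG2 cells with an ARE-driven luciferase reporter; % of control where 0% means no effect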)
Summary of the method: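 Attachment 6 hr at 37 C, then compound versus DMSO vehicle for 16 hr in ARE-luc HepG2 cells (1% dialyzed FBS); luminescence recorded 30 min after ONE-Glo addition at room temperature.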

[15] = qHTS assay for small molecule agonists of the antioxidant response element (ARE) signaling pathway measured by Nrf2-dependant transcriptional activity - cell viability counter screen (AID 720653; active = well fitted curve in the direction sought with a large enough effect in the repeat runs; an effect the other way counts as inactive or inconclusive; also: % is scaled to controls: 0 for no effect and ±100 for the full control effect); conditions: ARE-bla HepG2 viability, CellTiter-Glo ATP luminescence, 16 h; max response: stronger effect = lower value
Summary of the method: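 Cytotoxicity counter screen: intracellular ATP quantified by CellTiter-Glo luminescence in the same ARE-bla HepG2 plates, after 16 h compound exposure and a 2 h beta-lactamase substrate step.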

[16] = qHTS assay for cell viability of HEK293 cells (AID 743288; active = well fitted curve in the direction sought with a large enough effect; an effect the other way counts as inactive or inconclusive; also: % is scaled to controls: 0 for no effect and ±100 for the full control effect; nearly all actives have a fitted effect of over 50% in size); conditions: ATP luminescence (CellTiter-Glo), 18 h; max response: stronger effect = lower value
Summary of the method: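 HEK293 parental, 2,000 cells/well; ≥5 h pre-incubation 37 C; pintool compound addition; 18 h, 37 C; CellTiter-Glo 30 min RT; luminescence read.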

[17] = qHTS assay for cell viability of the p53RE-bla HCT-116 cell line (AID 743292; active = well fitted curve in the direction sought with a large enough effect; an effect the other way counts as inactive or inconclusive; also: % is scaled to controls: 0 for no effect and ±100 for the full control effect; nearly all actives have a fitted effect of over 55% in size)
Summary of the method: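 Compound-exposed HCT-116 (p53RE-bla) cells, 4,000 per well, were kept 16 h at 37 C following a 5 h preincubation. Cell number was estimated from total ATP by CellTiter-Glo luminescence read after 30 min at room temperature.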

[18] = biological target: Thyroid hormone receptor beta (Homo sapiens) (UniProt P10828); test: qHTS assay for small molecule agonists of thyroid hormone receptor beta signaling (AID 588545)
Summary of the method: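 Agonist activity was read as beta-lactamase CCF4 fluorescence (405 ex, 460/530 em), scaled between DMSO (0%) and 10 nM T3 (100%), then Hill-fitted for EC50 and efficacy. HEK 293 TR-UAS-bla cells in 2% charcoal/dextran FBS medium were exposed 18 h at 37 C.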

[19] = biological target: Nuclear receptor subfamily 1 group I member 2 (Rattus norvegicus) (UniProt Q9R1A7); test: qHTS assay for small molecule activators of the rat pregnane X receptor (rPXR) signaling pathway (AID 651751; call rule not given here; also: 0% is about no effect); conditions: rPXR reporter cells, luciferase (One-Glo), 24 h
[20] = biological target: Glucocorticoid receptor (Homo sapiens) (UniProt P04150); test: qHTS assay for small molecule antagonists of glucocorticoid receptor signaling (AID 588533; active = well fitted inhibition curve with a large enough effect in the signal ratio, with a control signal flat, not every such curve was filed as active; the % refers to the signal ratio;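 also: cells stimulated with 2 nM dexamethasone as agonist; % is scaled to controls: 0 for no effect and ±100 for the full control effect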)
Summary of the method: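 Antagonist-mode qHTS: compound titrations added to GRE-bla HeLa cells, then dexamethasone 2 nM final; 18 h, 37 C. CCF4 FRET fluorescence normalized to dexamethasone and DMSO; IC50 from Hill fit.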

Chain of Vitamin D3 receptor (Homo sapiens) (P11473 whole entry, looked up): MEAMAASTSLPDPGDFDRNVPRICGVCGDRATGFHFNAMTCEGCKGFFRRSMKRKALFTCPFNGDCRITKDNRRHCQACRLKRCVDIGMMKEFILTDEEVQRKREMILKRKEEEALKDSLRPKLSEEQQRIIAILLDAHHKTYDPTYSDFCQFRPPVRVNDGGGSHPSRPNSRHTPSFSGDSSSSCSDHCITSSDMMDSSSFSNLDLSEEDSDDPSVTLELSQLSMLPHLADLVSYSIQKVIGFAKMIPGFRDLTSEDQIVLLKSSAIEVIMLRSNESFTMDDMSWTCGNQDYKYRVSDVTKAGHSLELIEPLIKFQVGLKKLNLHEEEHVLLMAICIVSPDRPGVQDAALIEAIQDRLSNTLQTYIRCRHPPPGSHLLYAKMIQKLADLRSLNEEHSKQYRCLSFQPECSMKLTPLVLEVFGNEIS
Chain of Retinoic acid receptor RXR-alpha (Homo sapiens) (P19793 whole entry, looked up): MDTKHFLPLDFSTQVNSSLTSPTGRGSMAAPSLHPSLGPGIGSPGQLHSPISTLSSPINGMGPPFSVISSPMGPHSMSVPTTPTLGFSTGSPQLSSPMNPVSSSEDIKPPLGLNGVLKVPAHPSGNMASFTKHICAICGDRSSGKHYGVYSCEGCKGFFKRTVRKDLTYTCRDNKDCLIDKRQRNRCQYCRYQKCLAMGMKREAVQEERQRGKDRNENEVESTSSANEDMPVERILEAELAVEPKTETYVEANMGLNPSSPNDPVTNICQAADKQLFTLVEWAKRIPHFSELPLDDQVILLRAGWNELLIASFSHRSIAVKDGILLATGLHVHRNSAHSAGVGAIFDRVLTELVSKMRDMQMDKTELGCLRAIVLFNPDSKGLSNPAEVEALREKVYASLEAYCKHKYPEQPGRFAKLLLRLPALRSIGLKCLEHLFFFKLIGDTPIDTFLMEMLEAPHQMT
Chain of Peroxisome proliferator-activated receptor delta (Homo sapiens) (Q03181 whole entry, looked up): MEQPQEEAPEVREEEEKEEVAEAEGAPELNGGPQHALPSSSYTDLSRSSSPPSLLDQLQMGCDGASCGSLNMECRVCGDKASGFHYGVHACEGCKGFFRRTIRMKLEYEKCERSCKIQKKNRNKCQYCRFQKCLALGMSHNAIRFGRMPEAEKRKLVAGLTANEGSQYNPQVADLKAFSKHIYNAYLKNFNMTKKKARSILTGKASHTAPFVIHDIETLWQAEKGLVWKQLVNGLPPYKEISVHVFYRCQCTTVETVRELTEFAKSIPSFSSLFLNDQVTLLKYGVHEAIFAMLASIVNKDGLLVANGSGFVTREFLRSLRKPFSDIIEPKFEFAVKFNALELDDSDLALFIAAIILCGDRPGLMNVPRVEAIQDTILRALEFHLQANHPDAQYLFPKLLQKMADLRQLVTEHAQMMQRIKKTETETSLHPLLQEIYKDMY
Chain of Glucocorticoid receptor (Homo sapiens) (P04150 whole entry, looked up): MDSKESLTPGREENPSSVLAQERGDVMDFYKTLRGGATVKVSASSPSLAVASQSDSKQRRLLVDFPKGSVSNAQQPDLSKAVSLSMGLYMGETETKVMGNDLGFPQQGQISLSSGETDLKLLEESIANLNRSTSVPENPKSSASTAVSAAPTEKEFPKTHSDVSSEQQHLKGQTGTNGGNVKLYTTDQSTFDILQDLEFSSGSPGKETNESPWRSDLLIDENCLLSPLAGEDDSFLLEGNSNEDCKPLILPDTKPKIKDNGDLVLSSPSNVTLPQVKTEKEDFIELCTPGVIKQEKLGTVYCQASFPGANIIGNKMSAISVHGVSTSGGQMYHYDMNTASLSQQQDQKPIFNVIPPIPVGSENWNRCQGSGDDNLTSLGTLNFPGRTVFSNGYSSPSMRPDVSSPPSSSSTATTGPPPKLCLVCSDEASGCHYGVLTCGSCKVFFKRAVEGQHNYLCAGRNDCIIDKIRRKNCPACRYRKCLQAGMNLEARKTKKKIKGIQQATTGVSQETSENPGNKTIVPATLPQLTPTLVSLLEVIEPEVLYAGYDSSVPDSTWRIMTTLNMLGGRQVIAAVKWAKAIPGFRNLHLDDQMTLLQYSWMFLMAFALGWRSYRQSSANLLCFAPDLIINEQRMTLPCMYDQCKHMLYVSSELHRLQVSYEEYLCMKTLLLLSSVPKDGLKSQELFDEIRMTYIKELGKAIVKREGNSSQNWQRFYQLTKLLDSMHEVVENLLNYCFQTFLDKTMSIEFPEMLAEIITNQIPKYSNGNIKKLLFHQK
Chain of Bile acid receptor (Homo sapiens) (Q96RI1 whole entry, looked up): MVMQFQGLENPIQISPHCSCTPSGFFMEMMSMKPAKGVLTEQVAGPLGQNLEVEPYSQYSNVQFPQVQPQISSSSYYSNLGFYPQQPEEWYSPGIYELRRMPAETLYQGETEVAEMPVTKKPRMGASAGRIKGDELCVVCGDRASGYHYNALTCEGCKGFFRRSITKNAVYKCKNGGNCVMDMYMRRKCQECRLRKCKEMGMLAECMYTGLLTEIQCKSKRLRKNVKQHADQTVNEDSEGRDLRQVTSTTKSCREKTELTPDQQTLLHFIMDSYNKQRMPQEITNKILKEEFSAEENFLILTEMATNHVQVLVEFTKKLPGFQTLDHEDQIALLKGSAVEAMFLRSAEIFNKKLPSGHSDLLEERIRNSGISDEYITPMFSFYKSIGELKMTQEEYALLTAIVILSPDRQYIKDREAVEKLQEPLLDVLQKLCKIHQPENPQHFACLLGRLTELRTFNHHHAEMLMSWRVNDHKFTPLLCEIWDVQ
Chain of Peroxisome proliferator-activated receptor alpha (Homo sapiens) (Q07869 whole entry, looked up): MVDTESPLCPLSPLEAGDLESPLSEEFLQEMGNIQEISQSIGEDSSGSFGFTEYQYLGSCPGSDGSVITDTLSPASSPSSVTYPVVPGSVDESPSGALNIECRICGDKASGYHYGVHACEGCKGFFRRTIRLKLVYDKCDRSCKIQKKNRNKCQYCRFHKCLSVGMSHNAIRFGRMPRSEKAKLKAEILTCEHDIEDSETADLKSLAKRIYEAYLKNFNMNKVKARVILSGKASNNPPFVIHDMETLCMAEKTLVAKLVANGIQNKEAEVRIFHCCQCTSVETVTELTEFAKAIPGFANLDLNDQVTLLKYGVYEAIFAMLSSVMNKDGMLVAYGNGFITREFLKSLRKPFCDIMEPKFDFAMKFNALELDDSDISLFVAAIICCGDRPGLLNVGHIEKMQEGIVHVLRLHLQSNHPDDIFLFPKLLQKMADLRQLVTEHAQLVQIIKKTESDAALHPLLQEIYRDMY
Chain of Thyroid hormone receptor beta (Homo sapiens) (P10828 whole entry, looked up): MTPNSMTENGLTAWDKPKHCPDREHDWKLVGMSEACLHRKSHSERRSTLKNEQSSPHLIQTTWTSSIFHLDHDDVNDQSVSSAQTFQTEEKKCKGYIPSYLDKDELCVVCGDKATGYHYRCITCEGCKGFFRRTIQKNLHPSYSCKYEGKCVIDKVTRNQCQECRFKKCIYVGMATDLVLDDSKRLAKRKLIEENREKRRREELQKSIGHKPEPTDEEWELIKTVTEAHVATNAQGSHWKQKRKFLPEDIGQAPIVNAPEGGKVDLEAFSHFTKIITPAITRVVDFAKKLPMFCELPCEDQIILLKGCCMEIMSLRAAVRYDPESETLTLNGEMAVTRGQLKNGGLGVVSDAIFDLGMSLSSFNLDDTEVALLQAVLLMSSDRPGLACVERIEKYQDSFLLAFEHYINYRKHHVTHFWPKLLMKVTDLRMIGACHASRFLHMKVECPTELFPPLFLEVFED
Chain of Nuclear receptor subfamily 1 group I member 2 (Rattus norvegicus) (Q9R1A7 whole entry, looked up): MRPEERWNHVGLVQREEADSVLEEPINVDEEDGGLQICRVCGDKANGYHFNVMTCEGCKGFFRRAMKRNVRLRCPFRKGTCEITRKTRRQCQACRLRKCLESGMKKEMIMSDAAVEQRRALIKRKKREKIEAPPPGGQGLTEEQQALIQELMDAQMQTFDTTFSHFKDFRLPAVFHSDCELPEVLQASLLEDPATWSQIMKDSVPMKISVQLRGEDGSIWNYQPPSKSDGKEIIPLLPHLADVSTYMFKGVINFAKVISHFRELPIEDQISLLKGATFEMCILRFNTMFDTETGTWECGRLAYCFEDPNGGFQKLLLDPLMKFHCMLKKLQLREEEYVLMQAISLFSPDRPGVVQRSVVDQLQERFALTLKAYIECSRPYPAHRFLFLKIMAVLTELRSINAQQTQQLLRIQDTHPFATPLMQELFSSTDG

CC1(C)C(C(=O)OC(C#N)c2cccc(Oc3ccccc3)c2)C1(C)C (stereo unspecified)
-18.6%: max response [8]
inactive: activation [1] 5.5% | outcome [2] | Potency [4] | outcome [5] | Potency [7] | max response [9] -14.5% | activity change % (negative = inhibition) [10] 2.17% | activation [11] -5.39% | activation [12] -0.509% | max response [13] -0.276% | Potency [14] | max response [15] -19.4% | max response [16] -11.3% | Potency [17]
-5.14%: max response [6]
27.8%: max response [3]

CCCCOCN(C(=O)CCl)c1c(CC)cccc1CC
inactive: activation [1] -0.328% | outcome [2] | outcome [5] | Potency [18] | activity change % (negative = inhibition) [10] -14.9% | activation [11] -3.79% | activation [12] -2.46% | max response [13] 0.0844% | max response [15] -23.8% | max response [16] -23.1% | Potency [17] | max response [19] 3.67%

CC(C)=CC1[C@H](C(=O)OCc2cccc(Oc3ccccc3)c2)C1(C)C (stereo partly specified)
-13.6%: max response [8]
inactive: activation [1] -3.66% | Potency [20] | Potency [4] | outcome [5] | Potency [7] | max response [9] 3.36% | activity change % (negative = inhibition) [10] 2.1% | activation [11] -1.37% | activation [12] -0.0338% | max response [13] -1.72% | Potency [14] | max response [15] -3.94% | max response [16] -10.6% | Potency [17]
-6.27%: max response [6]
26%: max response [3]

Cc1cccc2sc3nncn3c12
inactive: activation [1] -0.105% | outcome [2] | Potency [7] | Potency [18] | max response [9] 2.1% | activity change % (negative = inhibition) [10] 6.25% | activation [11] 2.35% | activation [12] -0.0294% | max response [15] 0.787% | max response [16] -3.66% | Potency [17]
0.611%: max response [6]
-10.6%: max response [8]
26.1%: max response [3]

CCc1cc(C)cc(CC)c1-c1c(OC(=O)C(C)(C)C)n2n(c1=O)CCOCC2
34.5%: max response [3]
0.581%: max response [8]
-12.9%: max response [6]
inactive: activation [1] 2.69% | Potency [20] | outcome [2] | Potency [4] | Potency [7] | Potency [18] | max response [9] 4.99% | activity change % (negative = inhibition) [10] -5.07% | activation [11] -4.38% | activation [12] 2.1% | max response [13] -1.33% | Potency [14] | max response [15] 0.802% | max response [16] -3.66% | Potency [17] | max response [19] 1.04%

CC(C)(C)[C@@H](O)/C(=C\c1ccc(Cl)cc1Cl)n1cncn1
active: Potency [9] 44.7 µM
18.6%: max response [8]
inactive: activation [1] 0.6% | Potency [20] | outcome [2] | outcome [5] | Potency [18] | activity change % (negative = inhibition) [10] -11.6% | activation [11] -3.2% | Potency [14] | max response [15] 6.93% | Potency [17]
